The values below come from paper PMC5540273 (PLoS ONE, 2017).
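Further: KINOMEscan kinase panel screen.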

The assay concerns T1, LOK.
T1 construct: gene STK10
The conditions noted are these: concentration: 1 μM, replicates: in singlicate; n = 1.
For `Nc1n[nH]c2cnc(-c3ccccc3)cc12` [SB-642124], the “%Inh” value worked out at 0%.
With `COc1cccc(C2=C(Nc3ccc(Cl)c(C(=O)O)c3)C(=O)NC2=O)c1` [SB-390769], the “%Inh” value worked out at 0%.
Under `Cn1cc(-c2ccc3c(c2)CCN3C(=O)Cc2cccc(Cl)c2)c2c(N)ncnc21` [GSK2606590] stands 98.1%; under `COc1cccc(-c2ccc3c(NC(=O)C4CC4)n[nH]c3n2)c1` [SB-710903], 0%.
Next, `Cc1ccc(C(=O)N2CC[C@@H](O)C2)cc1-n1c(C)cc(OCc2ccc(F)cc2F)c(Br)c1=O`: 0%.
For `O=c1[nH]cc(-c2ccc(N3CCOCC3)cc2)c2sc(-c3cn[nH]c3)cc12` [GSK2276055], the “%Inh” value amounted to 0%.
Turning to `COc1cc(Nc2ncc3c(C)nc(-c4cc5ccccc5[nH]4)n3n2)cc(OC)c1OC` [GW869516], the “%Inh” value was 8%.
Next, `O=C(Nc1cccc(-c2nn3ccccc3c2-c2ccnc(Nc3cccc(F)c3)n2)c1)c1c(F)ccc(F)c1Cl` [GSK357952]: 97.6%; `CSc1cccc2c(-c3ccncn3)c(-c3ccc(F)cc3)nn12` [GW514786]: 0%; `COc1cc(Nc2nccc(-c3c(-c4cccc(NC(=O)c5c(F)cccc5F)c4)nn4ncccc34)n2)cc(OC)c1OC` [GSK327238]: 99.3%.
With `Cc1ccc(S(=O)(=O)Nc2ccc(Nc3nccc(Nc4cccc5[nH]ncc45)n3)cc2)cc1` [GSK581271], the “%Inh” value amounted to 0%.
For the compound `O=C(Nc1cccc(-c2nn3ncccc3c2-c2ccnc(Nc3ccccc3)n2)c1)c1c(F)cccc1F` [GSK198271], the “%Inh” value came to 99%.
Under `Cl.c1ccc(-c2ccc3c(Nc4ccc5[nH]ncc5c4)ccnc3c2)nc1` [GW440137] stands 2%; under `CN(C)S(=O)(=O)c1cc(-c2ccc3nccc(-c4cccc(S(N)(=O)=O)c4)c3c2)cnc1N` [GSK1669921], 0%.
For the compound `COc1ccc(CNC(=O)NC2CCN(c3ccnc(Nc4ccc(F)cc4)n3)CC2)cc1` [GSK1379788], the “%Inh” value is reported as 0%.
For the compound `Cl.Cl.NCC(C(=O)Nc1cc(Br)c(-c2ccnc3[nH]ccc23)s1)c1ccccc1` (stereo not drawn) [GSK1269851], the “%Inh” value amounted to 0%.
Under `CCS(=O)(=O)c1ccc(OC)c(Nc2nccc(-c3c(-c4cccc(NC(=O)c5c(F)cccc5F)c4)nn4ncccc34)n2)c1` [GSK326180] stands 92.1%; under `Fc1ccc(-c2ncn(C3CCNCC3)c2-c2ccnc(Oc3ccc(-c4ccccc4)cc3)n2)cc1` [SB-245391], 21%.
Next, `CN(c1ccc(NC(=O)Nc2cc(C(F)(F)F)ccc2F)cc1)c1ccnc(Nc2ccc(S(N)(=O)=O)cc2)n1` [GW809893]: 100%; `Cc1ccc(F)c(C(=O)Nc2cccc(-c3nn4ccccc4c3-c3ccnc(Nc4cccc(F)c4)n3)c2)c1F` [GSK361061]: 98.5%.
In the case of `CC(C)(C)c1ccc2nccc(Nc3cccc(O)c3)c2c1` [GW856795], the “%Inh” value came out at 0%.
Next, `O=C(Nc1n[nH]c2cc(-c3ccoc3)ccc12)C1CC1` [SB-738481]: 0%; `CCn1c(-c2nonc2N)nc2c(C#CC(C)(C)O)nc(OC[C@H](N)c3ccccc3)cc21` [GSK943949]: 1%.
Consider `Cl.c1ccc(-c2ccc3c(Nc4ccc5[nH]ccc5c4)ccnc3c2)nc1` [GW440138], for which the “%Inh” value is on record as 51%.
Next, `Cn1cc(-c2[nH]c3cc(NC(=O)[C@H](N)C4CCCCC4)cc4c3c2C=NNC4=O)cn1`: 17%; `C[C@@H]1CC[C@@H](C(=O)Nc2ccccc2)CN1c1cc(-c2ccc3c(N)n[nH]c3c2)nc(N)n1` [GSK2286062]: 0%; `Nc1ncc(-c2cccnc2)c2scc(-c3ccc4c(c3)CCN4C(=O)Cc3ccccc3)c12` [GSK683281]: 75%.
On to `CC(=O)Nc1nc2cnc(Nc3cc(NC(=O)c4cccc(C5(C#N)CC5)c4Cl)ccc3C)nc2s1`, for which the “%Inh” value is given as 54%.
On to `CCc1ccc(-c2ccc3c(c2)-c2c(cnn2C)S(=O)(=O)N3C)cc1`, for which the “%Inh” value stood at 16%.
Next, `COCCOCCOc1cc2ncc3c4ccc(C#N)cc4[nH]c3c2cc1OC`: 73%; `Cc1ccc(C(=O)Nc2ccc(Nc3ccnc4cc(-c5nccs5)ccc34)cc2O)cc1.Cl` [GW494702]: 68%.
Under `COc1cc(Nc2nccc(N3CCC(NC(=O)c4cc5ccccc5s4)C3)n2)cc(OC)c1OC` (stereo not drawn) [GSK1379760] stands 84%; under `Cl.NC(=O)c1cccc(Nc2nccc(Nc3ccc(Oc4c(Cl)cccc4Cl)c(Cl)c3)n2)c1` [GW659009], 49%.
